What all share (experiment): NCI-60 one-dose screen, 48 h (100 = growth as untreated, 0 = no growth, -100 = all killed)
In one assay the test system is SK-MEL-2 melanoma. The conditions noted are these: 10 µM.
A further assay relates to EKVX NSCLC. To be noted: 10 µM.
The test system of another assay is SN12C renal. To be noted: 10 µM.
A further assay relates to UO-31 renal. The conditions noted are these: 10 µM.
The test system of another assay is TK-10 renal. The conditions noted are these: 10 µM unless noted.
For the next assay, the system named is ACHN renal. To be noted: 10 µM.
The subject of the next assay is A498 renal. To be noted: 10 µM.
A further assay deals with CCRF-CEM leukemia. To be noted: 10 µM.
A further assay deals with MOLT-4 leukemia. The conditions noted are these: 10 µM.
A further assay concerns SR leukemia. The conditions noted are these: 10 µM.
In a further assay the test system is RPMI-8226 leukemia. To be noted: 10 µM.
The subject of another assay is OVCAR-8 ovarian. The conditions noted are these: 10 µM.
In the next assay the test system is OVCAR-5 ovarian. To be noted: 10 µM.
A further assay concerns OVCAR-4 ovarian. To be noted: 10 µM.
For the next assay, the system named is SK-OV-3 ovarian. The conditions noted are these: 10 µM.
A further assay has as its system IGROV1 ovarian. To be noted: 10 µM.
A further assay concerns OVCAR-3 ovarian. To be noted: 10 µM.
A further assay deals with HS 578T breast. The conditions noted are these: 10 µM.
For a further assay, the system named is NCI/ADR-RES ovarian. The conditions noted are these: 10 µM.
For a further assay, the system named is CAKI-1 renal. To be noted: 10 µM.

Drawing on PubChem BioAssay (NCI), this text covers growth for 9 molecules.

Compounds without any hit were thinned out: in the full panel of roughly 83,000, 20% have a hit.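 Compound tested at a single concentration for 48 hours in 96-well plates; a percent growth value below 10 was scored as active.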 Values without a mark were called inactive. Calls of active or inactive are those of the source. Where a SMILES comes first, the peptide text is derived from it. Bridges are numbered along the chain shown (N, C = ends). [ ]: non-standard residue; d: D form. The star is where a group is joined. ξ: configuration not given here. ξNMePhe(4-NMe2) = CNC(Cc1ccc(N(C)C)cc1)C(=O)O; Picolinoyl(3-OH) = O=C(c1ncccc1O)*; ξPip(4-oxo) = O=C1CCNC(C(=O)O)C1; Phg = N[CH](C(=O)O)c1ccccc1; Abu = CC[CH](N)C(=O)O

As to `c1ccc2c(N3CCCCC3)ncnc2c1`, the growth was 92.6% in the assay on SK-MEL-2 melanoma; 94% in the assay on EKVX NSCLC; 91.1% with SN12C renal; 62.5% in the assay with UO-31 renal; 90.9% with TK-10 renal; 81.9% in the assay on ACHN renal. Further, the growth was 106% with A498 renal; 93.2% in the assay on CCRF-CEM leukemia; 91.2% in the assay with MOLT-4 leukemia; 105% with SR leukemia; 66.9% in the assay with RPMI-8226 leukemia; 94.4% in the assay on OVCAR-8 ovarian. Moreover, the growth with OVCAR-5 ovarian is 99.9%; with OVCAR-4 ovarian, 96.8%; with SK-OV-3 ovarian it was 94%; in the assay with IGROV1 ovarian, 96%; in the assay on OVCAR-3 ovarian, 97.3%; in the assay with HS 578T breast it was 116%. Moreover, the growth in the assay with NCI/ADR-RES ovarian is 91%.
With `CC(=O)OCC1OC(OC2=C(CC=C(C)C)C(=O)c3ccccc3C2=O)C(OC(C)=O)C(OC(C)=O)C1OC(C)=O` (configuration not stated), the growth was 58.7% in the assay on SK-MEL-2 melanoma; 15.6% in the assay on EKVX NSCLC; 52% with SN12C renal; 38.6% in the assay with UO-31 renal; 87.4% in the assay on TK-10 renal; 12.8% in the assay with ACHN renal. Further, the growth with A498 renal is 22.6%; in the assay on CCRF-CEM leukemia it was -25.8% (active); in the assay on MOLT-4 leukemia, -26.7% (active); in the assay with SR leukemia it was -42.9% (active); in the assay on RPMI-8226 leukemia, -13.1% (active); in the assay on OVCAR-8 ovarian, 53.6%. Besides, the growth with OVCAR-5 ovarian was 89.7%; in the assay with SK-OV-3 ovarian, 84.4%; in the assay on IGROV1 ovarian it was 68%; with OVCAR-3 ovarian it was -33.1% (active); in the assay with HS 578T breast it was 18%; in the assay on NCI/ADR-RES ovarian, 32.4%.
As to `COc1cc(CN)ccc1O`, the growth in the assay with SK-MEL-2 melanoma was -8.32% (active); with EKVX NSCLC, 71.3%; in the assay with SN12C renal, 81.7%; in the assay with UO-31 renal it was 82.7%; in the assay on TK-10 renal it was 88.4%; in the assay with ACHN renal, 96%. Moreover, the growth in the assay with A498 renal is 128%; in the assay on CCRF-CEM leukemia, 93.1%; in the assay on MOLT-4 leukemia, 134%; with SR leukemia, 89.5%; with RPMI-8226 leukemia, 81%; with OVCAR-8 ovarian, 102%. The growth in the assay with OVCAR-5 ovarian was 95.5%; in the assay on OVCAR-4 ovarian, 108%; with SK-OV-3 ovarian, 93.8%; in the assay with IGROV1 ovarian it was 78.7%; in the assay with OVCAR-3 ovarian, 105%; with HS 578T breast it was 102%. In the assay with NCI/ADR-RES ovarian, the growth was 94.2%.
As for `CCOC(=O)CCCS(C)(=O)=O`, the growth was 90.7% in the assay on SK-MEL-2 melanoma; 113% in the assay with EKVX NSCLC; 97.4% in the assay with SN12C renal; 90.5% with UO-31 renal; 102% with TK-10 renal; 104% in the assay on ACHN renal. The growth was 117% with CAKI-1 renal; 113% with CCRF-CEM leukemia; 96.5% with MOLT-4 leukemia; 124% with RPMI-8226 leukemia; 108% in the assay with OVCAR-8 ovarian; 97.4% in the assay on OVCAR-5 ovarian. The growth was 103% in the assay on OVCAR-4 ovarian; 103% with SK-OV-3 ovarian; 120% in the assay on IGROV1 ovarian; 127% with OVCAR-3 ovarian; 101% in the assay with HS 578T breast; 103% with NCI/ADR-RES ovarian.
Regarding `CC1(C)/C(=C\CO)C2CCC1C2` (configuration not stated), the growth was 105% in the assay with SK-MEL-2 melanoma; 113% in the assay on EKVX NSCLC; 99.4% with SN12C renal; 78.5% in the assay with UO-31 renal; 89.7% in the assay on TK-10 renal; 112% in the assay with ACHN renal. For the same molecule, the growth was 102% in the assay on CAKI-1 renal; 92.3% in the assay on CCRF-CEM leukemia; 97.8% with SR leukemia; 91.6% with RPMI-8226 leukemia; 114% in the assay with OVCAR-8 ovarian; 105% in the assay on OVCAR-5 ovarian. The growth was 111% in the assay on OVCAR-4 ovarian; 99.8% in the assay with SK-OV-3 ovarian; 112% with IGROV1 ovarian; 119% in the assay on OVCAR-3 ovarian; 101% in the assay on HS 578T breast; 105% in the assay on NCI/ADR-RES ovarian.
On to `CCC1NC(=O)C(NC(=O)c2ncccc2O)C(C)OC(=O)C(c2ccccc2)NC(=O)C2CC(=O)CCN2C(=O)C(Cc2ccc(N(C)C)cc2)N(C)C(=O)C2CCCN2C1=O` (configuration not stated) (tested in a mixture with another compound) ({Picolinoyl(3-OH)}-T[Abu]P[ξNMePhe(4-NMe2)][ξPip(4-oxo)][Phg]; ester 1-C; configuration not given here), for which the growth was 95.9% in the assay on SK-MEL-2 melanoma; 41% with EKVX NSCLC; 75% with SN12C renal; 90.8% in the assay with UO-31 renal; 91% in the assay with TK-10 renal; 47.5% in the assay on ACHN renal. Moreover, the growth with CAKI-1 renal is 50.8%; with CCRF-CEM leukemia, 32%; in the assay on MOLT-4 leukemia it was 42.2%; in the assay on SR leukemia, 52.1%; with RPMI-8226 leukemia, 34.1%; in the assay with OVCAR-5 ovarian, -21.3% (active). Moreover, the growth in the assay on OVCAR-4 ovarian is 48.1%; with SK-OV-3 ovarian it was 95.5%; in the assay with IGROV1 ovarian, 64%; in the assay with OVCAR-3 ovarian, 63.1%; in the assay with NCI/ADR-RES ovarian, 179%.
As for `CC(=O)N(C)c1ccc([N+](=O)[O-])cc1`, the growth with SK-MEL-2 melanoma is 92%; in the assay with EKVX NSCLC it was 122%; in the assay with SN12C renal, 96.9%; in the assay on UO-31 renal it was 104%; in the assay with TK-10 renal, 95.8%; in the assay with ACHN renal, 99.4%. Further, the growth was 116% in the assay with A498 renal; 119% with CCRF-CEM leukemia; 75.9% in the assay with MOLT-4 leukemia; 105% with SR leukemia; 120% in the assay on RPMI-8226 leukemia; 99.6% with OVCAR-8 ovarian. Moreover, the growth was 91.8% in the assay with OVCAR-5 ovarian; 119% with OVCAR-4 ovarian; 106% in the assay on SK-OV-3 ovarian; 117% with IGROV1 ovarian; 118% with OVCAR-3 ovarian; 120% with HS 578T breast. Also, in the assay on NCI/ADR-RES ovarian, the growth was 106%.
On to `CCc1ccc(/C(C#N)=C/C=C/c2ccccc2)cc1`, for which the growth with SK-MEL-2 melanoma was -12.2% (active); with EKVX NSCLC, 52.3%; with SN12C renal, 53.2%; with UO-31 renal, 42.9%; with TK-10 renal it was 16.9%; with ACHN renal, 58.3%. For the same molecule, the growth is 53.7% in the assay with CAKI-1 renal; -5.51% (active) in the assay on CCRF-CEM leukemia; 3.53% (active) with SR leukemia; 3.92% (active) in the assay with RPMI-8226 leukemia; 34.3% in the assay with OVCAR-8 ovarian; 77.7% in the assay with OVCAR-5 ovarian. In addition, the growth in the assay with IGROV1 ovarian is 35.9%; in the assay with OVCAR-3 ovarian, -11.2% (active); in the assay with HS 578T breast, 39.7%; in the assay on NCI/ADR-RES ovarian it was 8.57% (active).
As for `Cc1nc2ccccc2c(C(=O)O)c1O`, the growth is 313% in the assay on SK-MEL-2 melanoma; 103% in the assay on EKVX NSCLC; 98.3% in the assay with SN12C renal; 91.2% in the assay on UO-31 renal; 113% in the assay with TK-10 renal; 97.8% in the assay on ACHN renal. In addition, the growth was 117% in the assay on A498 renal; 121% in the assay with CCRF-CEM leukemia; 132% in the assay on MOLT-4 leukemia; 95.6% in the assay on SR leukemia; 179% in the assay on RPMI-8226 leukemia; 102% in the assay on OVCAR-8 ovarian. In addition, the growth in the assay with OVCAR-5 ovarian is 91.4%; in the assay on OVCAR-4 ovarian, 116%; in the assay with SK-OV-3 ovarian, 95.3%; in the assay on OVCAR-3 ovarian, 113%; with HS 578T breast, 88.1%; in the assay on NCI/ADR-RES ovarian it was 94.5%.
